# What was measured:
# Experiment in all cases: DAPPL (digital affinity profiling via proximity ligation, sequencing); 10 mM Tris-HCl pH 7.5, 50 mM NaCl, 1 mM DTT, 4% glycerol, room temperature, 30 min; GST-TFs on glutathione beads, 16-mer random dsDNA library, 0.1% formaldehyde crosslink after washing; high values mean tight binding
# FLI1 = target: T1, FLI1 (Homo sapiens, UniProt Q01543 1-452); conditions: protein: recombinant; tags: N-terminal GST; dsDNA, one strand shown
# T1 sequence: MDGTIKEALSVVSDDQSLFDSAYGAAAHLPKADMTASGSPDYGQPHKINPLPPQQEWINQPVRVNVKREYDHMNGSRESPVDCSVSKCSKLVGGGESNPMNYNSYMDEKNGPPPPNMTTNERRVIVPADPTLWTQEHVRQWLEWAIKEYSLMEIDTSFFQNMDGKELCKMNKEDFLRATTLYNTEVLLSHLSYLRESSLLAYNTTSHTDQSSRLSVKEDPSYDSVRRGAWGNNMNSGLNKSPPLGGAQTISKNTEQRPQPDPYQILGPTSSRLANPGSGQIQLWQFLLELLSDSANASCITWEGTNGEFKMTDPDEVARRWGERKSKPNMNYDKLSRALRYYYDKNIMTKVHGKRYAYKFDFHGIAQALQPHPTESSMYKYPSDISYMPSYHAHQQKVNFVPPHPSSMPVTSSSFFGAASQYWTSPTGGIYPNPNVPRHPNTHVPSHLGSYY
# Method in brief: (§1)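 Human transcription factors carrying a GST fusion were produced in yeast, bound to glutathione beads, tagged with DNA barcodes and pooled together with a tag-only sample. Each pool was held with 200 nmole of a random double-stranded 16-mer DNA library in Tris/NaCl/DTT/glycerol buffer for 30 min at room temperature, then washed, crosslinked in 0.1% formaldehyde, proximity-ligated with BsaI/T4 ligase (1 h, 37 °C), PCR-amplified and sequenced on an Illumina NextSeq500. Binding signal is the read frequency of each hexamer for a given factor divided by its frequency in the tag-only sample.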
# ELK1 = target: T2, ELK1 (Homo sapiens, UniProt P19419 1-428); conditions: protein: recombinant; tags: N-terminal GST; dsDNA, one strand shown
# T2 sequence: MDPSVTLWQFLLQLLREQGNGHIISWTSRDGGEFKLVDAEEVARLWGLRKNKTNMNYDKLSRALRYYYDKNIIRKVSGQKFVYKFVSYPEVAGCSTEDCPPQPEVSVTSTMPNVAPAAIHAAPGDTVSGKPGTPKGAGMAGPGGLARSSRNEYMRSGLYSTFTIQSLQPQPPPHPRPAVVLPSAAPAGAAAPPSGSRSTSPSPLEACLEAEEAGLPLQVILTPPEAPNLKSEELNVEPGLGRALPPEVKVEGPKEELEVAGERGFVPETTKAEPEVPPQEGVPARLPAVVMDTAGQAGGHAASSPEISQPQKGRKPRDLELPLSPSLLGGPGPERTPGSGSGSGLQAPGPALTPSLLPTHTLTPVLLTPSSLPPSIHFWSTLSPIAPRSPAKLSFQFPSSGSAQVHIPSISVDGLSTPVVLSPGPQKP
# Method in brief: as §1
# GABPA = target: T3, GABPA (Homo sapiens, UniProt Q06546 1-454); conditions: protein: recombinant; tags: N-terminal GST; dsDNA, one strand shown
# T3 sequence: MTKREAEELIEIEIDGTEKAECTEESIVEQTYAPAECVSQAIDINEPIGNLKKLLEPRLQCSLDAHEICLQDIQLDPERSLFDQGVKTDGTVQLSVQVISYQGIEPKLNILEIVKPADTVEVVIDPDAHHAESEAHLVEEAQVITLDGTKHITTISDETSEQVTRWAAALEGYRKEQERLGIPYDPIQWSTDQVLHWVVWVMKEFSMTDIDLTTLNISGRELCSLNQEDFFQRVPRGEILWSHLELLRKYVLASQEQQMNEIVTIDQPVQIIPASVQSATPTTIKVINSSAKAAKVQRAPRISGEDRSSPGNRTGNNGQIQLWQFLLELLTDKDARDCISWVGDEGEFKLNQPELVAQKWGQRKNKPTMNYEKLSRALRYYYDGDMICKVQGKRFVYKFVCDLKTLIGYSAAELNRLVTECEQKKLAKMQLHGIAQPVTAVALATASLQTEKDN
# Method in brief: as §1
# ERG = target: T4, ERG (Homo sapiens, UniProt P11308 1-479); conditions: protein: recombinant; tags: N-terminal GST; dsDNA, one strand shown
# T4 sequence: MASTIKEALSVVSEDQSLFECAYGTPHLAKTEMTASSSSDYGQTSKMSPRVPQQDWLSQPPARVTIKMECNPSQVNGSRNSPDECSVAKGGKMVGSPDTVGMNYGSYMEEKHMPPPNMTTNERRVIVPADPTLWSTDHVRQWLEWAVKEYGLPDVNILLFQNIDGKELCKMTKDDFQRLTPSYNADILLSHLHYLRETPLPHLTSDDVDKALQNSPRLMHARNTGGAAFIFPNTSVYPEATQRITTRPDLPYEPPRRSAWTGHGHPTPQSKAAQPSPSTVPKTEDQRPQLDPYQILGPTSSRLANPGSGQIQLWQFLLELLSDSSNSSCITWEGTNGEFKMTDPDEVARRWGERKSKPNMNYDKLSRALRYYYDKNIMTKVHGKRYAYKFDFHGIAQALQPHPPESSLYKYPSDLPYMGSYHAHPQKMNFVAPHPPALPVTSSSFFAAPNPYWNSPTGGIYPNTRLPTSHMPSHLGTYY
# Method in brief: as §1
# ELF1 = ELF1 (Homo sapiens, UniProt P32519 1-619); conditions: protein: recombinant; tags: N-terminal GST; dsDNA, one strand shown
# Method in brief: as §1
# EHF = target: T5, EHF (Homo sapiens, UniProt Q9NZC4 1-300); conditions: protein: recombinant; tags: N-terminal GST; dsDNA, one strand shown
# T5 sequence: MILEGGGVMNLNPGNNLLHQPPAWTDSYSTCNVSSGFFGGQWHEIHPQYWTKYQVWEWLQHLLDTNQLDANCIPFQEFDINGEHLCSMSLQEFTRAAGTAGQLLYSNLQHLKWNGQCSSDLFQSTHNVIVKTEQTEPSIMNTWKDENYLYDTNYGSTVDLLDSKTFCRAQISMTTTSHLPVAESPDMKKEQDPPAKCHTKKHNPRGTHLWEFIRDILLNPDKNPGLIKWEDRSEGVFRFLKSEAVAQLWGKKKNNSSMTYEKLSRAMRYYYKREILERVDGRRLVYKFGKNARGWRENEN
# Method in brief: as §1
# SPI1 = SPI1 (Homo sapiens, UniProt P17947 1-270); conditions: protein: recombinant; tags: N-terminal GST; dsDNA, one strand shown
# Method in brief: as §1
# SPIB = SPIB (Homo sapiens, UniProt Q01892 1-262); conditions: protein: recombinant; tags: N-terminal GST; dsDNA, one strand shown
# Method in brief: as §1
# ELK3 = target: T6, ELK3 (Homo sapiens, UniProt P41970 1-407); conditions: protein: recombinant; tags: N-terminal GST; dsDNA, one strand shown
# T6 sequence: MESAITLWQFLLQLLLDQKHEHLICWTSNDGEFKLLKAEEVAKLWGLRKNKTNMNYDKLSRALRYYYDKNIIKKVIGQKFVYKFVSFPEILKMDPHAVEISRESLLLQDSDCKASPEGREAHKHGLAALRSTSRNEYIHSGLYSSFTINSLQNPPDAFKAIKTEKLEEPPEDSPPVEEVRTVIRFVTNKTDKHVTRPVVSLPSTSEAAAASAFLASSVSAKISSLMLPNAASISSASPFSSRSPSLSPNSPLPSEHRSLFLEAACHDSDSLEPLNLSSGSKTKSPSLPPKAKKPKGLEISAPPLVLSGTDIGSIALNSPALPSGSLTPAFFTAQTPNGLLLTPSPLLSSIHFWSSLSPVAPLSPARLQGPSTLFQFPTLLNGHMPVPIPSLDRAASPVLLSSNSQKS
# Method in brief: as §1
# FEV = target: T7, FEV (Homo sapiens, UniProt Q99581 1-238); conditions: protein: recombinant; tags: N-terminal GST; dsDNA, one strand shown
# T7 sequence: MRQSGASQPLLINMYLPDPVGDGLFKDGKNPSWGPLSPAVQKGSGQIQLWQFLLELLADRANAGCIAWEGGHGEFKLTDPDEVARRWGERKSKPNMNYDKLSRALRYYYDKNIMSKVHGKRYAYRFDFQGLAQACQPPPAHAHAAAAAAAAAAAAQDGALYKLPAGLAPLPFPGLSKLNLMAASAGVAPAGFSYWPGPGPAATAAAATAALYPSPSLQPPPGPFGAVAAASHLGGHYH
# Method in brief: as §1
# ETV5 = ETV5 (Homo sapiens, UniProt P41161 1-510); conditions: protein: recombinant; tags: N-terminal GST; dsDNA, one strand shown
# Method in brief: as §1
# HSF1 = HSF1 (Homo sapiens, UniProt Q00613 1-529); conditions: protein: recombinant; tags: N-terminal GST; chain copies: 3; dsDNA, one strand shown
# Method in brief: as §1
# SPIC = target: T8, SPIC (Homo sapiens, UniProt Q8N5J4 1-248); conditions: protein: recombinant; tags: N-terminal GST; dsDNA, one strand shown
# T8 sequence: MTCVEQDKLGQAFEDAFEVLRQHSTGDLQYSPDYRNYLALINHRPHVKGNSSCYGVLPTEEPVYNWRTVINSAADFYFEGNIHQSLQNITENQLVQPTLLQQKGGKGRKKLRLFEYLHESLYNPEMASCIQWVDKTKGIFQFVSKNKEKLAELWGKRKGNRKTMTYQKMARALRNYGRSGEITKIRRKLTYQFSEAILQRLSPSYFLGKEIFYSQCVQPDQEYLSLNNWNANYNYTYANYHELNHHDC
# Method in brief: as §1
# ELF4 = ELF4 (Homo sapiens, UniProt Q99607 1-663); conditions: protein: recombinant; tags: N-terminal GST; dsDNA, one strand shown
# Method in brief: as §1
# ELK4 = target: T9, ELK4 (Homo sapiens, UniProt P28324-2 1-405); conditions: protein: recombinant; tags: N-terminal GST; dsDNA, one strand shown
# T9 sequence: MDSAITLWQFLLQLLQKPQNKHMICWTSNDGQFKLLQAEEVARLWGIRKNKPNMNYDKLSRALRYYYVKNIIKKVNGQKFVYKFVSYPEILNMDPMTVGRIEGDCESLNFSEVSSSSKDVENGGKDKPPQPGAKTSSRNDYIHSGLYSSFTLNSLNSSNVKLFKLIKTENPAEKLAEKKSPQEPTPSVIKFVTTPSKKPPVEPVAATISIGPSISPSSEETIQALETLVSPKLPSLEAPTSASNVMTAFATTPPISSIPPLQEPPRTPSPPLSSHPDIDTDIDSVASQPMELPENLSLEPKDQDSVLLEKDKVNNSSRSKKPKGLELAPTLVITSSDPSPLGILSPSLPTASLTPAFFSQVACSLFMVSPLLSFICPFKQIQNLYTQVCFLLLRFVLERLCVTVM
# Method in brief: as §1
# ETV2 = target: T10, ETV2 (Homo sapiens, UniProt O00321 1-342); conditions: protein: recombinant; tags: N-terminal GST; dsDNA, one strand shown
# T10 sequence: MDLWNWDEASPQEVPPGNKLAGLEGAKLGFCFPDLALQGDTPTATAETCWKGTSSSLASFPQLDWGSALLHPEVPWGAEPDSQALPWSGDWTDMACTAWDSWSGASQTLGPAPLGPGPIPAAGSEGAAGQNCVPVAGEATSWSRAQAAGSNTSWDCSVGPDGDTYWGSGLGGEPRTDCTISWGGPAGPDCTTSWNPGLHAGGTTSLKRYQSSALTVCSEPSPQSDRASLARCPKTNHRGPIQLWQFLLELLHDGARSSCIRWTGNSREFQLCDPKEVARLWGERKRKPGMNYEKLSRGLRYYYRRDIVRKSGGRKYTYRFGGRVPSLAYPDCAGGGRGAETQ
# Method in brief: as §1
# ELF3 = target: T11, ELF3 (Homo sapiens, UniProt P78545 1-371); conditions: protein: recombinant; tags: N-terminal GST; dsDNA, one strand shown
# T11 sequence: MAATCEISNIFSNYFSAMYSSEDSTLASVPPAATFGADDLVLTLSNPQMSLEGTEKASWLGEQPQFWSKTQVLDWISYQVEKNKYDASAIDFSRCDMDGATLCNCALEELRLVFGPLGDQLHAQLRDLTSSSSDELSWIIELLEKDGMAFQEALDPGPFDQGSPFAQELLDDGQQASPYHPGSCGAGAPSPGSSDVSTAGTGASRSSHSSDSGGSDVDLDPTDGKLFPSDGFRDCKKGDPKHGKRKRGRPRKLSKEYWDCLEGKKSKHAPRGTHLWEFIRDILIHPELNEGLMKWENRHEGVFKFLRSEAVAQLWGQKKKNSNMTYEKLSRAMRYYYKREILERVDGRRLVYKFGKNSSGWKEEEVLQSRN
# Method in brief: as §1
# CRX = CRX (Homo sapiens, UniProt O43186 1-299); conditions: protein: recombinant; tags: N-terminal GST; dsDNA, one strand shown
# Method in brief: as §1
# ETV1 = ETV1 (Homo sapiens, UniProt P50549 1-477); conditions: protein: recombinant; tags: N-terminal GST; dsDNA, one strand shown
# Method in brief: as §1
# Chain of HSF1 (Q00613 whole entry): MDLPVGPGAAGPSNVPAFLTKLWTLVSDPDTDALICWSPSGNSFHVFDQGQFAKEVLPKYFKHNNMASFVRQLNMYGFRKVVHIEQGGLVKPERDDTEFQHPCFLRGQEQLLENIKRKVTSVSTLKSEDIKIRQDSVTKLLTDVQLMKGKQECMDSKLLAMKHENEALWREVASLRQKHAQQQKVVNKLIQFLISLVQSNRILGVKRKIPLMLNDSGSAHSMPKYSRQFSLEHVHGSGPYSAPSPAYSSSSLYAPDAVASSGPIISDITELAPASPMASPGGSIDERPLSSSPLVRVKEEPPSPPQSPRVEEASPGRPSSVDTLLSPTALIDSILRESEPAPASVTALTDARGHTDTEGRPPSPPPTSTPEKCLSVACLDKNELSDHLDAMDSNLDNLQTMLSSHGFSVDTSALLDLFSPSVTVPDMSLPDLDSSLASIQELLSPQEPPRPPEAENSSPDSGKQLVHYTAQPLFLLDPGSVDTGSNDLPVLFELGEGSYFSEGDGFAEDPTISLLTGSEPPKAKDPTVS
# Chain of ELF4 (Q99607 whole entry): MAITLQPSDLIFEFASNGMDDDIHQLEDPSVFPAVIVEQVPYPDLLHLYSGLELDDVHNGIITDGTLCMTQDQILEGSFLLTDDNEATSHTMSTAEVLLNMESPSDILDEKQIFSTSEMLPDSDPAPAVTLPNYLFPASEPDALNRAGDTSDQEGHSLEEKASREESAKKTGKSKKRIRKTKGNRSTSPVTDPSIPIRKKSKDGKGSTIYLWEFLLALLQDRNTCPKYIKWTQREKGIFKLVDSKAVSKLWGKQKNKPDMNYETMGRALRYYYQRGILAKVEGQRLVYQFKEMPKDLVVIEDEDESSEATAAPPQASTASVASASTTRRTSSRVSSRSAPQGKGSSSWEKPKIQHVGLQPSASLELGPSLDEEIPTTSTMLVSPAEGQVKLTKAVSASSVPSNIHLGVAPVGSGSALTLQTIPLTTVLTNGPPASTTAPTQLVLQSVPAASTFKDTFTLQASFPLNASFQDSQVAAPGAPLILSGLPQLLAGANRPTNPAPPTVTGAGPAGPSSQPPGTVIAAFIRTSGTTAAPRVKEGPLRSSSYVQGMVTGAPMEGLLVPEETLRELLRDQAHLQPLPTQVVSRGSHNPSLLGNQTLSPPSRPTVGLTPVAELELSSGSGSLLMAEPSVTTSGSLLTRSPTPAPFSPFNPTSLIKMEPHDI
# Chain of ETV5 (P41161 whole entry): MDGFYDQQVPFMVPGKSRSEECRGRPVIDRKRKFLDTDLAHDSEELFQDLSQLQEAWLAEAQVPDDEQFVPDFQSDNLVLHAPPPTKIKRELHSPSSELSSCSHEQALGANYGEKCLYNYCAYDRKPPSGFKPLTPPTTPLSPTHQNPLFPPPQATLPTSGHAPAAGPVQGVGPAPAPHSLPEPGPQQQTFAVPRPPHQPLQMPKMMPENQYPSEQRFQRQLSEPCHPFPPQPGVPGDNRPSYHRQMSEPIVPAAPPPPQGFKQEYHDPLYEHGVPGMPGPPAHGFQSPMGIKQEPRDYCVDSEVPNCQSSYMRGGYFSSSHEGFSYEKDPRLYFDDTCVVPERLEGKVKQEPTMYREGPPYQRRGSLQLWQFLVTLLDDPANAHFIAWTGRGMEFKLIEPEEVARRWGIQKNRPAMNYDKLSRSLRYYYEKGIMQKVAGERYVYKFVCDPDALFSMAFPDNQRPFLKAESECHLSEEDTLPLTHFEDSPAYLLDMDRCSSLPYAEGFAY
# Chain of ELF1 (P32519 whole entry): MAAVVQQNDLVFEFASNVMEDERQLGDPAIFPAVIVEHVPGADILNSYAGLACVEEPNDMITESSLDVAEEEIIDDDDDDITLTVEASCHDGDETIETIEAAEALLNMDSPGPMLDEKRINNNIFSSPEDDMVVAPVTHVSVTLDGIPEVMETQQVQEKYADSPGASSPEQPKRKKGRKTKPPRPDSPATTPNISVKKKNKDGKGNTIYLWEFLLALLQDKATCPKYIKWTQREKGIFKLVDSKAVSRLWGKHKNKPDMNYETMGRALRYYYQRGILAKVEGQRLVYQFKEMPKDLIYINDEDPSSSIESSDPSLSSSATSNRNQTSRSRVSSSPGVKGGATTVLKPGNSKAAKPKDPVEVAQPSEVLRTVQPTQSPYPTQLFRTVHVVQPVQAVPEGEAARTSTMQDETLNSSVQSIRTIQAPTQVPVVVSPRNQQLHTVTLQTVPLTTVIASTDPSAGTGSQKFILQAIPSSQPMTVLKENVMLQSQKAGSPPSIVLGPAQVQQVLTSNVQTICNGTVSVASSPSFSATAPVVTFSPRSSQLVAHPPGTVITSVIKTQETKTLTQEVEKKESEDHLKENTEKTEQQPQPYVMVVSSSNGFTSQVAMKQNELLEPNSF
# Chain of CRX (O43186 whole entry): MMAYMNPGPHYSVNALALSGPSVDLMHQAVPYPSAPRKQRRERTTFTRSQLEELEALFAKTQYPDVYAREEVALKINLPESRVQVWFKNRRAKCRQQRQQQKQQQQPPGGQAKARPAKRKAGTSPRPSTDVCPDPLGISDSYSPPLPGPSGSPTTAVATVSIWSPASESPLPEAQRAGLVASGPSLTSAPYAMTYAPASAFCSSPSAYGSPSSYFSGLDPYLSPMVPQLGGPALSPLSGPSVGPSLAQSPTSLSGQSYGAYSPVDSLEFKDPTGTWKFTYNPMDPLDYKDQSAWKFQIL
# Chain of ETV1 (P50549 whole entry): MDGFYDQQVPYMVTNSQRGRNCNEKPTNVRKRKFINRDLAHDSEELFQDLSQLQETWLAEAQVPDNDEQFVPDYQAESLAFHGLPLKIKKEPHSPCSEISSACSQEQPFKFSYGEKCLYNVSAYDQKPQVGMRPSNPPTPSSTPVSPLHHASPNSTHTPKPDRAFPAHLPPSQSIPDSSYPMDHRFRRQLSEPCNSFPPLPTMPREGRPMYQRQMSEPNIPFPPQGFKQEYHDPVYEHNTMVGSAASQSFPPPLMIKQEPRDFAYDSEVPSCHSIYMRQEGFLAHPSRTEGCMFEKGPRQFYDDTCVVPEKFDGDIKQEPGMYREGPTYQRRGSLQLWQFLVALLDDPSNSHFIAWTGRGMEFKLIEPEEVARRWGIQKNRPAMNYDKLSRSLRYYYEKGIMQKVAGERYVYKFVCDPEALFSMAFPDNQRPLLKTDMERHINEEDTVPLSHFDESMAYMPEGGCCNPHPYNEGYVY
# Chain of SPIB (Q01892 whole entry): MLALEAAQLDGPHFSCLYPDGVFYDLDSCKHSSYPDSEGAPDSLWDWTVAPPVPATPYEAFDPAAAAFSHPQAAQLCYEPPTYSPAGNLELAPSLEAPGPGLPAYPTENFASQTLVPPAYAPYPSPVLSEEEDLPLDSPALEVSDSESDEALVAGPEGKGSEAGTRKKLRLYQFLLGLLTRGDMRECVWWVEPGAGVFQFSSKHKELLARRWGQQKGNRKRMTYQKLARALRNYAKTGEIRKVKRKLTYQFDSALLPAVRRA
sequence,measurement,setting,value
GGCCTA,binding signal,FLI1,"1.15 fold enrichment (6-mer frequency, TF over GST control)"
same,binding signal,ELK1,"1.22 fold enrichment (6-mer frequency, TF over GST control)"
same,binding signal,GABPA,"1.31 fold enrichment (6-mer frequency, TF over GST control)"
same,binding signal,ERG,"1.37 fold enrichment (6-mer frequency, TF over GST control)"
same,binding signal,ELF1,"1.3 fold enrichment (6-mer frequency, TF over GST control)"
same,binding signal,EHF,"1.23 fold enrichment (6-mer frequency, TF over GST control)"
same,binding signal,SPI1,"1.03 fold enrichment (6-mer frequency, TF over GST control)"
same,binding signal,SPIB,"1.04 fold enrichment (6-mer frequency, TF over GST control)"
same,binding signal,ELK3,"1.1 fold enrichment (6-mer frequency, TF over GST control)"
same,binding signal,FEV,"1.19 fold enrichment (6-mer frequency, TF over GST control)"
same,binding signal,ETV5,"1.22 fold enrichment (6-mer frequency, TF over GST control)"
same,binding signal,HSF1,"1.33 fold enrichment (6-mer frequency, TF over GST control)"
same,binding signal,SPIC,"1.1 fold enrichment (6-mer frequency, TF over GST control)"
same,binding signal,ELF4,"1.25 fold enrichment (6-mer frequency, TF over GST control)"
same,binding signal,ELK4,"1.25 fold enrichment (6-mer frequency, TF over GST control)"
same,binding signal,ETV2,"1.14 fold enrichment (6-mer frequency, TF over GST control)"
same,binding signal,ELF3,"1.22 fold enrichment (6-mer frequency, TF over GST control)"
same,binding signal,CRX,"1.39 fold enrichment (6-mer frequency, TF over GST control)"
same,binding signal,ETV1,"1.2 fold enrichment (6-mer frequency, TF over GST control)"

# — PMC7862700, “An all-to-all approach to the identification of sequence-specific readers for epigenetic DNA modifications on cytosine”
